Drawing on PubChem BioAssay (NCI), this text covers growth for seven compounds.

About 83,000 compounds went through this panel and 20% of them were active in at least one assay; those are over-represented in the sample as a whole.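 For each line, cells grew in 96-well plates with the test compound present at a single concentration for 48 hours.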 Unmarked numbers belong to inactive results. Active and inactive are the calls of the source. How the source made its calls: active means growth percent below 10; inactive means the rest.

Test systems include NCI-H23 lung; NCI-H226 lung; NCI-H322M lung; HOP-62 NSCLC; NCI-H460 lung; HOP-92 NSCLC; NCI-H522 lung; A549/ATCC NSCLC; 786-0 renal; COLO 205 colon; DU-145 prostate; K-562 leukemia; MALME-3M melanoma; MDA-MB-231 breast; RXF 393 renal; SF-268 CNS; SF-295 CNS; SF-539 CNS; UACC-257 melanoma; M14 melanoma.
Holding throughout (assay): NCI-60 one-dose screen, 48 h (100 = growth as untreated, 0 = no growth, -100 = all killed)
Conditions in all cases: 10 µM unless noted

Regarding `O=C1Nc2ccccc2/C1=C/c1cn(C[C@@H](O)Cn2c3ccccc3c(=O)c3ccccc32)c2ccccc12`, the growth was 84.1% in the test on NCI-H23 lung; 63.1% with NCI-H226 lung; 75.9% with NCI-H322M lung; 62.2% in the test on HOP-62 NSCLC; 74.3% in the test with NCI-H460 lung; 52.9% with HOP-92 NSCLC. In addition, the growth in the test on NCI-H522 lung is 55.5%; in the test on A549/ATCC NSCLC, 71.6%; with 786-0 renal, 86.4%; in the test with COLO 205 colon it was 84.1%; with DU-145 prostate it was 105%; in the test on K-562 leukemia, 68.4%. Further, the growth in the test with MALME-3M melanoma was 81.3%; in the test with MDA-MB-231 breast, 50.2%; in the test on RXF 393 renal it was 76.8%; in the test with SF-268 CNS, 72.8%; in the test with SF-295 CNS, 81.6%; with SF-539 CNS, 84.7%. Also, the growth with UACC-257 melanoma is 100%; in the test on M14 melanoma, 69.7%.

In the case of `CS(=O)(=O)Nc1cncc(-c2ccc3ncnc(Nc4ccc(F)c(Cl)c4)c3c2)c1`, the growth was 33.1% in the test on NCI-H23 lung; 55.7% in the test on NCI-H226 lung; 10.5% with NCI-H322M lung; 40.1% in the test with HOP-62 NSCLC; 61.9% in the test with NCI-H460 lung; -4.23% (active) in the test on HOP-92 NSCLC. For the same compound, the growth in the test with NCI-H522 lung is 8.87% (active); in the test with A549/ATCC NSCLC, 43.1%; with 786-0 renal, 62%; in the test on COLO 205 colon, 32.5%; in the test on DU-145 prostate, 36.5%; in the test on K-562 leukemia it was 35.3%. The growth in the test on MALME-3M melanoma was 44.1%; in the test with MDA-MB-231 breast, 54.6%; with RXF 393 renal it was 24.9%; in the test with SF-268 CNS, 41.5%; in the test on SF-295 CNS, 44.5%; in the test on SF-539 CNS, 32.5%. Moreover, the growth was 35.2% in the test on UACC-257 melanoma and 52.5% in the test on M14 melanoma.

In the case of `CC[C@]12C=CCN3CC[C@@]4(c5ccc(OC)cc5N(C)[C@H]4[C@@](O)(C(=O)OC)[C@@H]1OC(=O)CCCN1CCOCC1)[C@@H]32`, the growth in the test with NCI-H23 lung was 106%; in the test on NCI-H226 lung, 108%; in the test with NCI-H322M lung, 106%; with HOP-62 NSCLC, 99.1%; in the test on NCI-H460 lung, 111%; in the test on HOP-92 NSCLC it was 94.5%. Besides, the growth in the test on NCI-H522 lung was 100%; in the test with A549/ATCC NSCLC, 101%; in the test with 786-0 renal, 96.9%; with COLO 205 colon it was 108%; in the test with DU-145 prostate it was 106%; in the test with K-562 leukemia, 100%. In addition, the growth is 110% with MALME-3M melanoma; 115% with MDA-MB-231 breast; 114% in the test on RXF 393 renal; 98.6% in the test on SF-268 CNS; 104% with SF-295 CNS; 106% with SF-539 CNS. Moreover, the growth with UACC-257 melanoma is 104%; with M14 melanoma, 103%.

On to `COc1ccc(C2=C/C(=C\c3ccc(Cl)cc3)C(=O)N2/N=C/c2ccc(Cl)cc2)cc1`, for which the growth was 103% in the test on NCI-H23 lung; 93.1% in the test on NCI-H226 lung; 89.7% in the test on NCI-H322M lung; 97.8% in the test on HOP-62 NSCLC; 106% in the test on NCI-H460 lung; 72.8% with HOP-92 NSCLC. The growth is 73.9% with NCI-H522 lung; 80.7% in the test with A549/ATCC NSCLC; 103% in the test on 786-0 renal; 96.9% with COLO 205 colon; 105% with DU-145 prostate; 89.2% with K-562 leukemia. The growth with MALME-3M melanoma is 96.4%; in the test on MDA-MB-231 breast, 88.8%; in the test on RXF 393 renal, 99.3%; in the test with SF-268 CNS it was 92.6%; in the test with SF-295 CNS, 100%; in the test with SF-539 CNS, 101%. The growth in the test on UACC-257 melanoma is 88.7%; in the test with M14 melanoma, 100%.

In the case of `COc1ccc(C2=Nc3c(N)ncnc3NC(c3cccc(Nc4ccnc5cc(C(F)(F)F)ccc45)c3)C2)cc1` (stereo not given), the growth is 70.1% in the test on NCI-H23 lung; 64.2% in the test on NCI-H226 lung; 81.3% in the test on NCI-H322M lung; 63.7% in the test with HOP-62 NSCLC; 70.9% with NCI-H460 lung; 31.4% in the test with HOP-92 NSCLC. Besides, the growth in the test on NCI-H522 lung was 69.6%; in the test on A549/ATCC NSCLC, 59.8%; in the test with 786-0 renal it was 59.4%; in the test with COLO 205 colon, 62.4%; in the test on DU-145 prostate, 80.2%; in the test with K-562 leukemia, 15.5%. Moreover, the growth is 72.3% in the test on MALME-3M melanoma; 46.3% in the test with MDA-MB-231 breast; 41% with RXF 393 renal; 56.9% in the test on SF-268 CNS; 61.9% in the test on SF-295 CNS; 70% in the test with SF-539 CNS. For the same compound, the figures for the growth with UACC-257 melanoma and in the test on M14 melanoma were 74.9% and 66%, respectively.

`N#C/C(=C\c1ccc(Cl)cc1Cl)C(=O)Nc1ncc(Cc2ccc(Cl)c(Cl)c2)s1`: the growth in the test with NCI-H23 lung is 91.8%; in the test with NCI-H226 lung it was 93.4%; with NCI-H322M lung, 76.4%; in the test on HOP-62 NSCLC it was 82.9%; with NCI-H460 lung, 101%; with HOP-92 NSCLC it was 70.7%. In addition, the growth with NCI-H522 lung is 79.1%; in the test with A549/ATCC NSCLC, 89.3%; in the test on 786-0 renal, 93.2%; in the test with COLO 205 colon, 112%; in the test with DU-145 prostate it was 99.3%; in the test with K-562 leukemia it was 25.5%. The growth with MALME-3M melanoma was 93%; in the test with MDA-MB-231 breast it was 97.1%; in the test on RXF 393 renal it was 113%; with SF-268 CNS, 84%; with SF-295 CNS, 89.9%; in the test with SF-539 CNS it was 85.6%. Also, the figures for the growth with UACC-257 melanoma and in the test with M14 melanoma were 93.2% and 53.8%, respectively.

With `CCN1C(=O)N(CC)C2C1NN=c1s/c(=C3\C(=O)N(CCc4ccccc4)c4ccccc43)c(=O)n12` (stereo not given), the growth in the test with NCI-H23 lung was 22.7%; with NCI-H226 lung, 24.8%; in the test with NCI-H322M lung it was 36.1%; in the test on HOP-62 NSCLC it was 24.4%; in the test on NCI-H460 lung, 1.95% (active); in the test with HOP-92 NSCLC, 38.1%. Besides, the growth was -5.28% (active) in the test with NCI-H522 lung; 16.1% in the test on A549/ATCC NSCLC; 22.1% in the test with 786-0 renal; 7.44% (active) in the test on COLO 205 colon; 5.49% (active) with DU-145 prostate; 7.99% (active) in the test on K-562 leukemia. In addition, the growth in the test on MALME-3M melanoma was 33.3%; in the test on MDA-MB-231 breast, 2.5% (active); in the test with RXF 393 renal, -5.91% (active); with SF-268 CNS it was 47%; in the test with SF-295 CNS, 9.5% (active); in the test with SF-539 CNS it was -37.4% (active). In addition, the growth in the test with UACC-257 melanoma is 53.2%; in the test with M14 melanoma, 13.6%.
